Shown are actives, neighbours in structure and some others; about 2.7% of the full set was active somewhere.
IP6K1 inh – Primary qHTS assay for small molecule inhibitors of Inositol hexaphosphate kinase 1 (IP6K1). Inositol hexakisphosphate kinase 1 (Homo sapiens), Q92551. IP6K1 kinase, ADP-Glo luminescence, 2 h; active compounds read low. activity change, % (series mostly up to about 58 µM). 140,000 tested, 0.81% active; in the data active means activity change below about -25%; further: on the % scale 0 is the no-effect control and ±100 the full control effect
Target sequence (Q92551 whole entry, looked up): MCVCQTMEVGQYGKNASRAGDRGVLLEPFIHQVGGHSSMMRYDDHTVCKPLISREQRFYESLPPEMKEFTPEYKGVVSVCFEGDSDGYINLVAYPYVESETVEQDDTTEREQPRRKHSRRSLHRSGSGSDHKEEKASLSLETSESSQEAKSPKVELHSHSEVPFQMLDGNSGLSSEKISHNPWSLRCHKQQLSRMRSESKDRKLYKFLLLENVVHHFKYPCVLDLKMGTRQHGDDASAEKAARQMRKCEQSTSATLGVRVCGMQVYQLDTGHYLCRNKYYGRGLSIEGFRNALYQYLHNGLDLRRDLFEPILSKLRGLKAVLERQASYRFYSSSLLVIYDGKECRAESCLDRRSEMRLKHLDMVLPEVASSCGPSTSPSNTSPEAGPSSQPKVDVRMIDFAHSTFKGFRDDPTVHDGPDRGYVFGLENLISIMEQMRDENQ
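ADP-Glo luminescence measures ADP made by human IP6K1 during a 2 h RT reaction with ATP/IP6 (mix at 1.3 mM/130 uM); top library doses 57.5 and 19.1 uM final.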
KDM5B inh – Primary screen for KDM5B Histone Demethylases FDH-coupled qHTS | Lysine-specific demethylase 5B (Homo sapiens), Q9UGL1 | KDM5B demethylase, FDH-coupled NADH fluorescence (FDH is formaldehyde dehydrogenase) | Potency, µM (top dose mostly 57.7 µM), actives largely listed as inhibitors | 220,000 tested, 2.6% active | AID 1347165, 2019; further: potency means the concentration at half of the fitted maximal effect; 0% is about no effect; nearly all actives have a fitted effect of over 70% in size
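Here, H3K4me3 peptide (12.5 µM in substrate mix) is demethylated by KDM5BΔAP, 200 nM final, after 10 min compound exposure. Formaldehyde product is coupled through FDH (0.25 U/mL in mix) to NADH fluorescence; 30-min ΔRFU feeds dose-response curves.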
IP6K1 conf – Confirmatory qHTS assay for small molecule inhibitors of Inositol hexaphosphate kinase 1 (IP6K1). Potency, µM (series often up to 49 µM), for inactives: top-dose activity change, negative = inhibition, usual class: inhibitors. AID 1645852, 2021. recombinant IP6K1 kinase, ADP-Glo luminescence, 2 h. 1,200 tested, 13% active. shares compounds with IP6K1 inh; further: potency means the concentration at half of the fitted maximal effect; on the % scale 0 is the no-effect control and ±100 the full control effect; nearly all actives have a fitted effect of over 65% in size
An asterisk follows results filed as active; i = inactive; ? = inconclusive; / = no result shown; [ ] = dose if it differs, or a comment. Unless noted, the call rests on the fitted dose curve; in most records, active means well fitted inhibition curve with a large enough effect; inconclusive means small, poorly fitted or top-dose-only effect; inactive means no such curve, though single readings can be large or run the other way.

SMILES	IP6K1 inh	KDM5B inh	IP6K1 conf
CCc1c(C(=O)c2ccc[nH]2)oc2ccc(Br)cc12	/	i	/
CN(C)c1nc(NCCN2CCOC2=O)ncc1F	8.9	?	/
Cc1cccc(N2CC(C(=O)Nc3cc(Cl)ccc3-n3cncn3)CC2=O)c1C (stereo not given)	/	i	/
COc1ccc(F)cc1-c1ccc(CN2CCCCC2C(=O)NC2CCC2)cc1 (stereo not given)	6.4	/	/
CNC(=O)c1ccccc1OCc1coc(-c2cccc(F)c2)n1	/	i	/
CCOc1cc(NC(=O)c2ccc(Cn3cc(Cl)cn3)cc2)ccc1OC(F)F	/	i	/
Cc1cc(C(=O)NC2CC(c3nnc(CN(C)C)n3C)C2)c2c(C)noc2n1 (stereo not given)	-28.5*	i	-7.1%
COc1ccc(C(=O)N2CCCC(c3nc(-c4ccccc4)no3)CCNC(=O)CC2)c(OC)n1 (stereo not given)	1.2	i	/
Cc1ccc(CNC(=O)c2ccc3noc(-c4ccccc4)c3c2)cc1	/	i	/
Cc1cccc(NC(=O)c2cc(-c3ccc[nH]3)n[nH]2)c1	-9.3	?	?
CC(=O)Nc1ccc(NS(=O)(=O)c2ccc(Cl)s2)cc1	-27.8*	i	-24.6%
COc1ccc(Cl)cc1NC(=O)CN(C)S(=O)(=O)c1ccc(Br)s1	-26.2*	i	28.8%
COC(=O)Cn1c(=O)c2c3c(sc2n(Cc2ccccc2)c1=O)CCC3	/	i	/
Cn1ncc2c(C(=O)Nc3cccc(C(F)(F)F)c3)cc(-c3ccccc3C(F)(F)F)nc21	0.7	/	/
COc1cccc(CNc2ncc(-c3ccc(Br)cc3)n2C)c1	-35.2*	?	?
CCOc1ccc2c(n1)CCN(C(=O)Cc1c[nH]c3ccccc13)C2	-25.6*	i	-26.2%
O=C(NC1CCCC1)c1ccc2c(c1)n(Cc1ccccc1)c(=O)c1ccnn12	0.5	?	/
COc1ccc(Nc2ccnc(N3CCN(C(=O)c4ccccc4Cl)CC3)n2)cc1	8.4	/	/
COc1ccccc1N1CCN(C(=O)c2noc(-c3ccc(C)cc3)n2)CC1	-11.1	i	/
O=C(Cc1ccccc1)N1CCC2(CC1)CN(c1ccccc1)C2=O	-18.4	/	/
Cc1ccc(NS(=O)(=O)c2ccc3oc(=O)ccc3c2)c(C)c1	/	i	/
CCc1[nH]c2ccc(CNC(=O)C3CC(=O)Nc4ccccc43)cc2c1C (stereo not given)	-3.9	i	/
Cn1nc(C(=O)OCC(=O)Nc2ccc(Cl)cn2)c2ccccc2c1=O	/	i	/
COc1ccc(-c2nccc3c(=O)cc(N4CCN(C)CC4)oc23)cc1OC	-19.9	i	/
Cc1ccc(S(=O)(=O)c2nnn3c2nc(N2CCN(c4cccc(C)c4C)CC2)c2ccccc23)cc1C	8.3	?	/
SMILES	IP6K1 inh	KDM5B inh	IP6K1 conf
Cc1ccc(F)cc1-c1ccc(COc2ccc3c(cnn3CCC(=O)O)c2)cc1	-15.2	?	/
C/C=C/C=C/C=C/C(=O)O[C@@H]1[C@@H](OC)C2=C(C(=O)N(C(C)C(=O)O)C2)[C@@]2(C)CCCC(C)(C)[C@H]12 (stereo not given in full)	10.9	/	-5.6%[18.9 µM]
CC(C)(C)c1ccc(NC(=O)c2cc(F)c(F)c(F)c2F)cc1	/	i	/
COc1ccc(N2CCN(CC(O)COc3c(OC)cccc3OC)CC2)cc1 (stereo not given)	-45.8*	?	-14.9%
Cc1noc(C)c1C(=O)N1CCCC(N2C(=O)c3c(c(C)nn3-c3ccccc3)C2C)C1 (stereo not given)	21.2	/	/
Cc1ccccc1[C@@H]1CN(C(=O)CCC(=O)NC2CCCC2)C[C@H]1C(=O)O	-35.4*	i	13.0%
Cc1ccc(NC(=O)CSCc2cnn(-c3ccccc3)c2-n2cccc2)c(C)c1	-27.5*	i	1.6%
COCCNc1ncccc1-c1noc([C@@H]2CCCN2Cc2ccccc2OC)n1	19.8	?	/
COc1ccc(OC)c(NC(=O)c2cc(=O)c3cc(C)ccc3o2)c1	/	i	/
CC(NC(=O)COc1ccccc1)C(=O)N1CCN(c2ccc(F)cc2)CC1 (stereo not given)	/	i	/
CC(=O)NO	-27.7*	/	-7.0%
CCCc1nc2ccccc2c(C(=O)OCC(=O)NC)c1CC	/	i	/
OC[C@H]1C[C@@H](NCc2cccc3c2OCO3)[C@H](O)[C@@H]1O	-26.4*	i	?
Cc1csc(CNC(=O)c2ccc(CNC(=O)c3cccs3)cc2)n1	/	i	/
Cc1noc(C)c1-c1cc2cc(CO)oc2c(Nc2cccnc2)n1	19.1	?	/
Cc1ccc2c(c1)C1(C(=O)N2)C(C#N)=C(N)N(c2ccc(C(F)(F)F)cc2)C2=C1C(=O)CCC2 (stereo not given)	/	i	/
CCCN1C(C(=O)c2ccccc2)=C(OC(=O)COc2ccccc2)c2ccccc2S1(=O)=O	-27.7*	?	?
CCOC(=O)c1cccc(NC(=O)c2oc3c(c2C)-c2nn(CC)cc2CC3)c1	-28.3*	?	?
Cc1ccc(S(=O)(=O)N2CCC(CCC(=O)NCc3cccc(F)c3)CC2)cc1	5.2	/	/

Screening data from PubChem.
